PubChem BioAssay (NCI)
The panel holds about 83,000 compounds, 20% with a hit somewhere; the sample as a whole holds those more often.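 Activity criterion: percent growth below 10, measured after cells in 96-well plates were exposed to a single compound concentration for 48 hours.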 Activity calls are given as the source filed them.

Experiments:
Test in all cases: NCI-60 one-dose screen, 48 h (100 = growth as untreated, 0 = no growth, -100 = all killed)
Conditions in all cases: 10 µM unless noted
[1] = test system: NCI-H23 lung
[2] = test system: NCI-H226 lung
[3] = test system: NCI-H322M lung
[4] = test system: HOP-62 NSCLC
[5] = test system: NCI-H460 lung
[6] = test system: HOP-92 NSCLC
[7] = test system: NCI-H522 lung
[8] = test system: A549/ATCC NSCLC
[9] = test system: 786-0 renal
[10] = test system: COLO 205 colon
[11] = test system: DU-145 prostate
[12] = test system: K-562 leukemia
[13] = test system: MALME-3M melanoma
[14] = test system: MDA-MB-231 breast
[15] = test system: RXF 393 renal
[16] = test system: SF-268 CNS
[17] = test system: SF-295 CNS
[18] = test system: SF-539 CNS
[19] = test system: UACC-257 melanoma
[20] = test system: M14 melanoma

Measured: growth

CCSc1sc(-c2ccc(C)cc2)nc1[P+](c1ccccc1)(c1ccccc1)c1ccccc1
active: [1] -13.9% | [2] -4.39% | [3] -16.7% | [4] -10.3% | [5] -40.5% | [6] -38.3% | [7] -10.4% | [8] 3.64% | [9] 5.86% | [10] -26% | [11] 4.57% | [12] 0.0447% | [13] -28.4% | [14] -24.8% | [15] -37% | [16] 7.81% | [17] -11.3% | [18] 9.93% | [19] -3.94% | [20] -8.96%

Cn1c(/C(C#N)=C/c2ccc3ccccc3c2)cc2ccccc21
inactive: [1] 19.4% | [2] 40.5% | [3] 48.9% | [4] 38.2% | [6] 64.8% | [7] 27.1% | [8] 29.8% | [9] 34.1% | [11] 14.9% | [12] 13.9% | [13] 46.5% | [15] 41.1% | [16] 42.9% | [19] 84.8%
active: [5] 6.27% | [10] 2.87% | [14] 5.53% | [17] 3.45% | [18] 3.9% | [20] 5.87%

COc1ccc(NC(=O)c2ccc3c(c2)nc(-c2cc4ccccc4[nH]c2=O)n3-c2cc(C(C)(C)C)[nH]n2)cc1
inactive: [1] 90.4% | [2] 99% | [3] 91.7% | [4] 98.7% | [5] 97.4% | [6] 90.8% | [7] 72.8% | [8] 93.7% | [9] 92.4% | [10] 96.4% | [11] 103% | [12] 82.4% | [13] 101% | [14] 98.2% | [15] 77.3% | [16] 79.3% | [17] 89.9% | [18] 94.9% | [19] 97.7% | [20] 96.1%

Cc1cc(C)n(Cc2cc(C(C)(C)C)cc(C(C)(C)C)c2)c(=O)c1C#N
inactive: [1] 101% | [2] 93.3% | [3] 92.5% | [4] 96.3% | [5] 93.9% | [6] 86% | [7] 83.9% | [8] 98% | [9] 93.5% | [10] 110% | [11] 103% | [12] 88.1% | [13] 82.4% | [14] 82.5% | [15] 101% | [16] 94.8% | [17] 85.9% | [18] 90.8% | [19] 102% | [20] 89.8%

O=C1CN(c2ccccc2)C(=O)C1C(=O)Nc1ccc(Cl)c(Cl)c1 (stereo not given)
active: [4] 9.46% [100 µM] | [5] -2.82% [100 µM] | [7] 8.5% [100 µM] | [9] 0.0265% [100 µM] | [10] -23.1% [100 µM] | [13] -11.7% [100 µM] | [17] 0.977% [100 µM] | [18] -9.88% [100 µM]
inactive: [1] 31.2% [100 µM] | [2] 41.6% [100 µM] | [3] 19.6% [100 µM] | [6] 10.6% [100 µM] | [8] 16.2% [100 µM] | [11] 38.9% [100 µM] | [12] 20.1% [100 µM] | [14] 27.2% [100 µM] | [15] 34.7% [100 µM] | [16] 31.2% [100 µM] | [19] 16.2% [100 µM] | [20] 28.8% [100 µM]

CC(=O)OC(C)COc1ccc(-c2ccccc2)cc1 (stereo not given)
inactive: [1] 107% | [2] 106% | [3] 121% | [4] 102% | [5] 105% | [6] 89.9% | [7] 84.4% | [8] 54.9% | [9] 93.4% | [10] 104% | [11] 101% | [12] 97.9% | [13] 118% | [14] 103% | [15] 104% | [16] 96.1% | [17] 97.5% | [18] 101% | [19] 74.3% | [20] 92.1%

CCOc1ccc(NC(=O)c2ccoc2COc2ccccc2)cc1
inactive: [1] 103% | [2] 111% | [3] 99.7% | [4] 111% | [5] 112% | [6] 95.2% | [7] 93.9% | [8] 103% | [9] 105% | [10] 123% | [11] 106% | [12] 88.8% | [13] 100% | [14] 98.7% | [15] 106% | [16] 97.8% | [17] 101% | [18] 98.5% | [19] 106% | [20] 104%
